Only some compounds are listed: those with a hit (about 6.5% of all), similar ones and a draw of the others.
HCMV antiviral: human cytomegalovirus inhibition; HFF cells, HCMV-luciferase reporter, 72 h; hits give low values; activity change, negative = inhibition, % at 57.5 µM; 410,000 tested, 4.5% active; in the data active = activity change below about -60%; inconclusive = no clear call, values can overlap the other calls; inactive = above about -39%
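Luciferase read-out from HCMV-luciferase-infected HFFs (MOI 1 PFU/cell) 72 h post infection at 37C; compounds added after 16 h cell attachment; activity normalized between buffer-only basal and Salinomycin (10uM) inhibitor controls.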
FMDV inh: foot and mouth disease virus antiviral activity | FMDV antiviral cell-based qHTS | 410,000 tested, 1.2% active | Potency, µM (titrated, usually from 57.9 µM), for the others: at the highest dose activity change, negative = inhibition, usual class: inhibitors; calls by dose curve; tested in HEK293T cells; note: read-out not given here; potency is the fitted concentration of half-maximal effect; nearly all actives have a fitted effect of over 45% in size
VACV mCherry inh: vaccinia inhibition (mCherry reporter). Vaccinia virus mCherry reporter infection, fluorescence. Potency, µM (highest dose often 36.5 µM), for inactives: top-dose activity change, negative = inhibition, usual class: inhibitors. 310,000 tested, 0.63% active. AID 720579; calls by dose curve; tested in A549 cells; note: potency is the fitted concentration of half-maximal effect; nearly all actives have a fitted effect of over 35% in size
LASV entry inh: Lassa virus entry inhibition; Lassa virus pseudotype entry inhibition, cell reporter; Potency, µM (titrated, usually from 37.9 µM), for the others: at the top dose activity change, negative = inhibition, actives largely listed as inhibitors; 300,000 tested, 1.2% active; calls by dose curve; tested in HEK293 cells; note: potency is the fitted concentration of half-maximal effect; nearly all actives have a fitted effect of over 50% in size
Vaccinia Venus: vaccinia inhibition (Venus reporter). 330,000 tested, 0.46% active. AID 720580. Vaccinia virus Venus reporter expression, fluorescence. Potency, µM (series often up to 36.5 µM), inactives show top-dose activity change, negative = inhibition, usual class: inhibitors; calls by dose curve; tested in A549 cells; note: potency is the fitted concentration of half-maximal effect; nearly all actives have a fitted effect of over 30% in size
Marburg entry inh: blocks Marburg virus binding to or entry into cells; Potency, µM (highest dose often 37.8 µM), for inactives: at the highest dose activity change, negative = inhibition, hits mostly inhibitors; AID 540276; Marburg virus pseudotyped entry inhibition, cell reporter; 300,000 tested, 1.8% active; calls by dose curve; tested in HEK293 cells; note: potency is the fitted concentration of half-maximal effect
An asterisk follows results filed as active; i = inactive; ? = inconclusive; / = no result shown; + = active, no number; ! = not confirmed by another sample; [ ] = dose if it differs, or a comment. % is set by controls: 0 for no effect and ±100 for the full control effect.

SMILES | HCMV antiviral | FMDV inh | VACV mCherry inh | LASV entry inh | Vaccinia Venus | Marburg entry inh
Cc1ccc2c(c1)cc(C(=O)NCc1ccc(F)cc1)n2C | ? | -9% | 6% | 2µM* | 5% | ?
Cc1c(O)ccc2c(CN3CCOCC3)cc(=O)oc12 | + | -6% | / | / | / | /
CC1=C(C)CS(=O)N(S(=O)(=O)c2ccccc2)C1 (configuration not stated) | -16 | ? | / | 10% | / | 13µM*
CC(C)C(N)c1csc(NC(=O)Nc2cccc(C(F)(F)F)c2)n1 (configuration not stated) | 3 | -12% | -8% | / | -24% | /
CCCCN(c1ccccc1)S(=O)(=O)c1cc2c3c(c1)C(C)C(=O)N3CCC2 (configuration not stated) | ? | -21% | -12% | ? | -14% | /
O=[N+]([O-])c1cc2cccnc2c2ncccc12 | -97* | -20% | / | / | / | /
CC(C)(C)NC(=O)C(c1ccc(-c2ccccc2)cc1)N(C[C@H]1CC[C@@H]([C@@H]2CC[C@H](CO)O2)O1)C(=O)c1cccc(Cl)c1 (some centres not stated) | -16 | -27% | -16% | / | -26% | 4%
Cc1sc2ncnc(Sc3nnnn3-c3ccc(Cl)cc3)c2c1C | 53 | ? | / | 21µM* | / | ?
Clc1ccc(Cn2cc3c(n2)-c2cc4ccccc4n2C3)cc1 | / | / | 23% | / | -8% | /
CCOC(=O)N/N=C1\C[C@@H](O)[C@@H](O)[C@@H]2[C@@H]3C(=O)N(Cc4ccc5c(c4)OCO5)C(=O)[C@@H]3CC[C@@H]12 | / | / | / | / | / | -22%[14.2 µM]
Oc1cc(NCc2ccc(Cl)cc2)cc2cccnc12 | -39 | -11% | / | / | / | /
CC(C)C(=O)N1CCN(c2ccc(NC(=O)c3cccs3)cc2)CC1 | 54 | -20% | i | -1% | -16% | -2%[46.1 µM]
COc1ccc(CNC(=O)Cn2c(SCC(=O)Nc3ccc(C)c(C)c3)nc3ccccc32)cc1 | -67* | -12% | ? | ? | ? | /
Cc1ccc(Cn2c(C(=O)O)c(CNCc3ccccc3Cl)c3ccc(C)cc32)cc1 | 14 | ? | ? | ? | ? | /
O=C(CSCc1ccc(Cl)cc1)N/N=C/c1ccccc1 | -21 | -1% | / | -5% | / | 5%
CCOC(=O)N1CCc2c(sc(NCc3cccc(F)c3)c2C(=O)Nc2ccc(OCC)cc2)C1 | -2 | 27% | -5%[7.34 µM] | 0%[46.1 µM] | -8%[7.34 µM] | /
Cc1ccc(N=C2NC(=O)/C(=C/c3cccnc3)S2)c(C)c1 | -80* | ? | -3% | ? | -22% | -12%
Cn1nnc2c(N3CCN(Cc4ccccc4)CC3)ncnc21 | / | / | -26% | / | -19% | /
O=C1ON=C(c2ccc(Cl)cc2)/C1=C/c1ccc(O)cc1 | -100* | 13µM* | 7% | -23% | 8% | ?
N#Cc1ccc(C(=O)Nc2nc3ccccc3[nH]2)cc1 | 90 | -4% | -18% | ? | -1% | 10µM*
COc1ccc(OC)c(S(=O)(=O)N2CCC(C(=O)N3CCN(c4ccc(F)cc4)CC3)CC2)c1 | -62* | ? | -17% | 4% | -15% | -15%
Cc1ccc(C(=O)N2CCSC2=S)cc1 | 22 | -22% | ? | ? | -15% | ?
O=Cc1ccc(Sc2nnc(-c3ccccc3)o2)c([N+](=O)[O-])c1 | / | 0% | / | -14% | / | ?
COc1ccc(Cl)cc1N(C)c1nc(N2CCN(S(=O)(=O)c3ccc(C)cc3)CC2)c2ccccc2n1 | / | / | i | / | -7% | /
CCN(C(=O)CCc1nc(-c2ccc(C)cc2)no1)c1cccc(C(F)(F)F)c1 | 9 | -20% | -16% | -12%[46.1 µM] | -14% | ?
SMILES | HCMV antiviral | FMDV inh | VACV mCherry inh | LASV entry inh | Vaccinia Venus | Marburg entry inh
O=C(NCC1(N2CCOCC2)CCCCC1)c1cnn(-c2nccc(-c3cccs3)n2)c1C1CC1 | / | -16% | ? | / | ? | /
CCc1cc(-c2n[nH]c(C)c2-c2nc3ccccc3n2C)c(O)cc1O | -71* | ? | -28% | ? | -26% | ?
COCCn1cnc2cnc(Nc3cc(OC)c(OC)c(OC)c3)cc21 | 30 | / | / | / | / | /
O=C(N/N=C/c1c(O)ccc2ccccc12)c1ccc(CO)nc1 | -99* | -11% | ? | ? | -20% | 11µM*
Cc1ccc(Sc2ncnc3onc(C)c23)cc1 | 64 | 18µM* | -12% | -4% | -14% | ?
CCCCOc1ccc(N2C(=O)C(C)CNC2=S)cc1 (configuration not stated) | -99* | 3% | -12% | 0%[46.1 µM] | 2% | -2%
O=C(c1ccc(CS(=O)c2ccccc2Cl)o1)N1CCN(c2cccc(Cl)c2)CC1 (configuration not stated) | -93* | -19% | -10% | ? | -26% | /
CCc1c(C)sc2c1CCN(C(=O)Nc1ccc(F)c(Cl)c1)C2c1ccc(F)cc1 (configuration not stated) | -104* | 40µM* | -19% | ? | -2% | /
CCS(=O)(=O)Nc1cc(C(=O)N[C@H]2CCCCNC2=O)c2c(c1)nc(-c1ccccc1)n2C | / | -18% | i | / | -12% | /
Cc1cc(S(=O)(=O)NCC(c2ccc3c(c2)OCO3)N2CCOCC2)ccc1F (configuration not stated) | -64* | 6% | / | / | / | /
CCc1ccc(-c2cn(-c3nc(C)cc(C)n3)c(=N)o2)cc1 | -101* | -23% | / | 16µM* | / | ?
O=C(CCCOc1ccccc1)Nc1nc2ccccc2[nH]1 | 25 | 60% | -14% | -1% | -12% | ?
COCCCN1C(=O)C(O)=C(C(=O)c2ccco2)[C@H]1c1ccc(Br)cc1 | / | / | / | / | / | -1%
COc1ccc(C(=O)Oc2ccc(F)cc2C(=O)/C=C/c2ccc(OC)c(OC)c2)cc1 | ? | 40µM* | i | ? | -14% | -14%
C[C@H](CO)NS(=O)(=O)c1cc(Cl)ccc1F | / | / | / | 5%[46.1 µM] | / | /
CCOC(=O)C1=C(O)CCn2c1nc1ccccc12 | -107* | -12% | / | -6% | / | 24%
CN(C)c1ccc(/C=C2\C=Cc3ccccc32)cc1N | / | / | i | / | -13% | /
CCC(C)(C)C(=O)O[C@@H]1C[C@@H](C)C=C2C=C[C@H](C)[C@H](CC[C@@H]3C[C@@H](O)CC(=O)O3)[C@H]21 | / | -24% | / | / | / | /
O=C(COc1ccc2c(-c3ccccc3)cc(=O)oc2c1)Nc1ccc(CCO)cc1 | -68* | ? | / | / | / | /
COc1ccc2ccccc2c1/C=N/NC(=O)c1cccc(Br)c1 | -67* | 0% | -26% | -11% | -6% | 0%
Cc1ccc(Nc2nc3c(S(=O)(=O)c4ccccc4)nnn3c3ccsc23)c(C)c1 | 14 | 3% | i | 5%[46.1 µM] | -23% | /
O=C(CCN1C(=O)/C(=C/c2ccccc2Cl)SC1=S)NNC(=O)c1ccccc1O | 21 | 0% | ? | ? | 45% | -21%[46.1 µM]
COc1ccc(NS(=O)(=O)c2ccc(N3CCOCC3)c(NC(=O)c3ccccc3Cl)c2)cc1 | -13 | 67% | -25% | 1.6µM* | -10% | ?
COc1ccc(CN2CCOc3ccc(C(O)c4cccnc4)cc3C2)c(OC)c1OC (configuration not stated) | / | -7% | -2% | / | 8% | /
